Inconclusive results are not listed. More than one record can exist for a structure, and the calls need not agree. Calls of active or inactive are those of the source. Rule for the calls: active = hit-call score of the fitted dose curve at least 0.9, where 1 is the maximum; inconclusive = response in the unintended direction; inactive = score below 0.9.
The molecules below were run against Retinoic acid receptor alpha (Homo sapiens) (UniProt P10276) (assay: ATG_RARa_TRANS: Attagene TRANS-FACTORIAL HepG2 Assay for human Retinoic Acid Receptor alpha (RARa) (AID 2283005);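 for AC50: potency for increased reporter signal meaning RARa activation over DMSO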).
Retinoic acid receptor alpha (Homo sapiens), sequence (P10276 whole entry, looked up): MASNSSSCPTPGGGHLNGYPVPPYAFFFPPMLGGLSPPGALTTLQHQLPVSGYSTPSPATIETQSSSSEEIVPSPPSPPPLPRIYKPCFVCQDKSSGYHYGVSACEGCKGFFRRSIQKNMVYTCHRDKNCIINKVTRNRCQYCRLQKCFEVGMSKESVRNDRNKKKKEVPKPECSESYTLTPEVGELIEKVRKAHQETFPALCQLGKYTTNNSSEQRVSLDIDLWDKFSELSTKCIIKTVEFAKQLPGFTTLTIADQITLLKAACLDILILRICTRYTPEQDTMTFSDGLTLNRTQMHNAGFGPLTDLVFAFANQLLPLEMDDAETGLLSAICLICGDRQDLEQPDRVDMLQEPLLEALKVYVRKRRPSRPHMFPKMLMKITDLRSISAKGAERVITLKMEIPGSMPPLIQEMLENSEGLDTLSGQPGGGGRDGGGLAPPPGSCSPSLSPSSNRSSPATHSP
Protocol: ATG_TRANS is a cell-based, multiplexed-readout assay that uses HepG2, a human liver cell line, with measurements taken at 24 hours after chemical dosing in a 24-well plate.ATG_RARa_TRANS is one of 30 assay component(s) measured or calculated from the ATG_TRANS assay. It is designed to make measurements of mRNA induction, a form of inducible reporter, as detected with fluorescence intensity signals by Reverse transcription polymerase chain reaction (RT-PCR) and Capillary electrophoresis technology.Data from the assay component ATG_RARa_TRANS was analyzed into 1 assay endpoint. This assay endpoint, ATG_RARa_TRANS, was analyzed in the positive analysis fitting direction relative to DMSO as the negative control and baseline of activity. Using a type of inducible reporter, measures of mRNA for gain-of-signal activity can be used to understand the reporter gene at the transcription factor-level as they relate to the gene RARA. Furthermore, this assay endpoint can be referred to as a primary readout, because this assay has produced multiple assay endpoints where this one serves a reporter gene function. To generalize the intended target to other relatable targets, this assay endpoint is annotated to the nuclear receptor intended target family, where the subfamily is non-steroidal.
Human liver HepG2 cells are transiently transfected with multiple reporter transcription units (MRTUs) in 6-well plates using FuGene 6 reagent (Roche; 3 ml FuGene/1 mg DNA). The MRTU constructs are regulated by a cis-regulating element (promoter). […] A major difference between the CIS and TRANS system is that in CIS activities of endogenous TFs are measured, whereas the TRANS assay evaluates changes in activities of exogenous, chimeric NR-Gal4 proteins. […] At the end of 24 hour incubation, total RNA was isolated using TriZol reagent (Invitrogen). The isolated RNA is then reverse-transcribed using oligo(dT) primer and Mo-MLV reverse transcriptase (Invitrogen) with DNAse I (Ambion) treatment for 30 min. The one-tenth of the produced cDNA was amplified by PCR using Taq DNA polymerase (Invitrogen) and two reporter sequence-specific primers. The PCR products were fluorescently labeled by primer extension with 6-arboxyfluorescein (6-FAM) 5'-labeled reporter sequence-specific primer (2 min at 95 C, 20 s at 68 C and 10 min at 72 C) and these products were digested with 5U of HpaI (New England Biolabs) for 2h at 37 C. The fragments were purified using Qiaquick PCR columns (Qiagen), analyzed on an ABI 3130xL genetic analyzer (Applied Biosystems) with peak positions identified by using a set of X-rhodamine (ROX)-labeled MapMarker1000 molecular weight standards (BioVentures). The raw capillary electrophoresis data was processed using Attagraph software (Attagene).

Structure (SMILES)	outcome	AC50
CC[C@H](C)[C@@H](C(=O)O)n1sc2ccccc2c1=O	inactive	–
c1ccc2cc3c(ccc4ccccc43)cc2c1	inactive	–
CCCCCCCCCCCCCC[N+](C)(C)C	inactive	48.5 µM (active)
CCCCC(CC)COC(=O)CCCCC(=O)OCC(CC)CCCC (configuration not stated)	inactive	–
CN(C)C=O	inactive	–
O=C(O)Cc1cc(I)c(Oc2cc(I)c(O)c(I)c2)c(I)c1	inactive	–
C#C[C@]1(O)CC[C@H]2[C@@H]3CCC4=CC(=O)CC[C@@H]4[C@H]3CC[C@@]21C	inactive	–
CC(C)CCCCCCOC(=O)CCCCC(=O)OCCCCCCC(C)C	inactive	–
O=C1OC2(c3ccccc31)c1cc(Br)c(O)c(Br)c1Oc1c2cc(Br)c(O)c1Br	inactive	–
CCCOC(=O)c1ccc(O)cc1	inactive	–
OCCC(F)(F)C(F)(F)C(F)(F)C(F)(F)C(F)(F)C(F)(F)F	inactive	–
Cc1cc(C)c(O)c(C)c1	inactive	–
CC(O)CO (configuration not stated)	inactive	–
CCc1nn(C2CCCCC2)c2cc(C3(C#N)CCC(C(=O)O)CC3)ccc12 (configuration not stated)	inactive	–
CC(C)(C)c1cccc(C(C)(C)C)c1O	inactive	–
NCC(F)(F)C(F)(F)C(F)(F)C(F)(F)C(F)(F)C(F)(F)C(F)(F)F	inactive	–
CC(O)C(=O)O (configuration not stated)	inactive	–
CC(C)(C)c1ccc(O)c(C(C)(C)C)c1	inactive	–
COC(=O)CCCCC(=O)OC	inactive	–
CC(=O)CC(C)(C)O	inactive	–
NC(=O)N1C(=O)C(C(=O)c2cc(Cl)cs2)c2cc(F)c(Cl)cc21 (configuration not stated)	inactive	–
CCOC(=O)CC(O)(CC(=O)OCC)C(=O)OCC	inactive	–
CCC(=C(c1ccc(O)cc1)c1ccc(OCCN(C)C)cc1)c1ccccc1	inactive	–
CCCCCCCCCCCCc1ccccc1S(=O)(=O)O	inactive	–
COc1cc(CCC(=O)CC(=O)CCc2ccc(O)c(OC)c2)ccc1O	inactive	–
O=C(O)c1ccccc1C(c1ccc(O)cc1)c1ccc(O)cc1	inactive	–
